About 410 targets per protein were measured; listed, in parts, are those with the strongest signals and a random draw of the rest.
Columns and labels:
Experiment in all cases: glycan array binding signal (z-score within array); higher = stronger binding
Settings in all cases: glycan notation: IUPAC condensed, linker removed
[1] = biological target: Fuc(a1-2)[Gal(a1-3)]Gal(b1-4)Glc
Summary of the method: (§1)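 Arrays were curated from the Consortium for Functional Glycomics database, 3228 in total, and kept only where the protein sequence was available. Binding is expressed as a within-array Z-score. This score was averaged across arrays of the same protein sequence at different concentrations or buffers and across linkers, and negative values can be read as non-binding.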

[2] = biological target: Fuc(a1-3)[Gal(b1-4)]GlcNAc
Summary of the method: as §1

[3] = biological target: Gal(a1-6)Glc
Summary of the method: as §1

[4] = biological target: Gal(b1-3)Gal
Summary of the method: as §1

[5] = biological target: Gal(b1-3)GalNAc(b1-3)Gal(b1-4)GlcNAc
Summary of the method: as §1

[6] = biological target: Gal(b1-3)GalNAc(b1-4)[Neu5Ac(a2-3)]Gal(b1-4)Glc
Summary of the method: as §1

[7] = biological target: Gal(b1-4)GlcNAc(b1-6)[Gal(b1-3)]GalNAc
Summary of the method: as §1

[8] = biological target: Gal3S(b1-3)GalNAc
Summary of the method: as §1

[9] = biological target: Gal3S(b1-4)Glc
Summary of the method: as §1

[10] = biological target: Gal3S(b1-4)Glc6S
Summary of the method: as §1

[11] = biological target: GalNAc(b1-3)Gal(a1-4)Gal(b1-4)GlcNAc
Summary of the method: as §1

[12] = biological target: GalNAc(b1-4)GlcNAc
Summary of the method: as §1

[13] = biological target: Man(a1-2)Man(a1-3)[Man(a1-3)[Man(a1-6)]Man(a1-6)]Man(b1-4)GlcNAc(b1-4)GlcNAc
Summary of the method: as §1

[14] = biological target: Man(a1-3)[Man(a1-6)]Man(a1-6)[Man(a1-3)]Man(b1-4)GlcNAc(b1-4)GlcNAc
Summary of the method: as §1

[15] = biological target: Neu5Ac(a2-3)Gal(b1-3)GalNAc(b1-3)Gal(a1-4)Gal(b1-4)Glc
Summary of the method: as §1

[16] = biological target: Neu5Ac(a2-3)Gal(b1-3)[Neu5Ac(a2-6)]GalNAc
Summary of the method: as §1

[17] = biological target: Neu5Ac(a2-3)Gal(b1-4)Glc
Summary of the method: as §1

[18] = biological target: Neu5Ac(a2-3)Gal(b1-4)GlcNAc6S
Summary of the method: as §1

[19] = biological target: Neu5Ac(a2-3)GalNAc
Summary of the method: as §1

[20] = biological target: Neu5Ac9Ac(a2-6)Gal(b1-4)GlcNAc
Summary of the method: as §1

[21] = biological target: Fuc(a1-2)[GalNAc(a1-3)]Gal(b1-3)GlcNAc(b1-3)GalNAc
Summary of the method: as §1

[22] = biological target: Fuc(a1-2)[GalNAc(a1-3)]Gal(b1-4)Glc
Summary of the method: as §1

[23] = biological target: Fuc(a1-3)[Gal3S(b1-4)]GlcNAc6S
Summary of the method: as §1

[24] = biological target: Gal(a1-3)Gal(b1-4)GlcNAc
Summary of the method: as §1

[25] = biological target: Gal(b1-3)GlcNAc(a1-6)Gal(b1-4)GlcNAc
Summary of the method: as §1

[26] = biological target: Gal(b1-3)[Fuc(a1-4)]GlcNAc(b1-6)GalNAc
Summary of the method: as §1

[27] = biological target: Gal(b1-4)Glc
Summary of the method: as §1

[28] = biological target: Gal(b1-4)GlcNAc(b1-2)Man(a1-3)[Gal(b1-4)GlcNAc(b1-2)Man(a1-6)][GlcNAc(b1-4)]Man(b1-4)GlcNAc(b1-4)[Fuc(a1-6)]GlcNAc
Summary of the method: as §1

[29] = biological target: Gal(b1-4)GlcNAc(b1-2)Man(a1-6)[GlcNAc(b1-2)Man(a1-3)]Man(b1-4)GlcNAc(b1-4)GlcNAc
Summary of the method: as §1

[30] = biological target: Gal(b1-4)GlcNAc(b1-2)Man(a1-6)[Man(a1-3)]Man(b1-4)GlcNAc(b1-4)GlcNAc
Summary of the method: as §1

[31] = biological target: Gal(b1-4)GlcNAc(b1-2)[Gal(b1-4)GlcNAc(b1-6)]Man(a1-6)[Gal(b1-4)GlcNAc(b1-2)Man(a1-3)]Man(b1-4)GlcNAc(b1-4)GlcNAc
Summary of the method: as §1

[32] = biological target: Gal(b1-4)GlcNAc(b1-3)Gal(b1-4)GlcNAc
Summary of the method: as §1

[33] = biological target: Gal(b1-4)GlcNAc(b1-3)Gal(b1-4)GlcNAc(b1-2)Man(a1-3)[Gal(b1-4)GlcNAc(b1-3)Gal(b1-4)GlcNAc(b1-2)Man(a1-6)]Man(b1-4)GlcNAc(b1-4)GlcNAc
Summary of the method: as §1

[34] = biological target: Gal(b1-4)GlcNAc(b1-3)Gal(b1-4)GlcNAc(b1-2)[Gal(b1-4)GlcNAc(b1-3)Gal(b1-4)GlcNAc(b1-6)]Man(a1-6)[Gal(b1-4)GlcNAc(b1-3)Gal(b1-4)GlcNAc(b1-2)Man(a1-3)]Man(b1-4)GlcNAc(b1-4)[Fuc(a1-6)]GlcNAc
Summary of the method: as §1

[35] = biological target: Gal(b1-4)GlcNAc(b1-3)Gal(b1-4)GlcNAc(b1-3)Gal(b1-4)GlcNAc(b1-2)[Gal(b1-4)GlcNAc(b1-3)Gal(b1-4)GlcNAc(b1-3)Gal(b1-4)GlcNAc(b1-6)]Man(a1-6)[Gal(b1-4)GlcNAc(b1-3)Gal(b1-4)GlcNAc(b1-3)Gal(b1-4)GlcNAc(b1-2)Man(a1-3)]Man(b1-4)GlcNAc(b1-4)[Fuc(a1-6)]GlcNAc
Summary of the method: as §1

[36] = biological target: Gal(b1-4)GlcNAc(b1-3)Gal(b1-4)GlcNAc(b1-3)Gal(b1-4)GlcNAc(b1-3)Gal(b1-4)GlcNAc(b1-2)Man(a1-3)[Gal(b1-4)GlcNAc(b1-3)Gal(b1-4)GlcNAc(b1-3)Gal(b1-4)GlcNAc(b1-3)Gal(b1-4)GlcNAc(b1-2)Man(a1-6)]Man(b1-4)GlcNAc(b1-4)GlcNAc
Summary of the method: as §1

[37] = biological target: Gal(b1-4)GlcNAc(b1-3)Gal(b1-4)GlcNAc(b1-3)Gal(b1-4)GlcNAc(b1-3)Gal(b1-4)GlcNAc(b1-2)[Gal(b1-4)GlcNAc(b1-3)Gal(b1-4)GlcNAc(b1-3)Gal(b1-4)GlcNAc(b1-3)Gal(b1-4)GlcNAc(b1-6)]Man(a1-6)[Gal(b1-4)GlcNAc(b1-3)Gal(b1-4)GlcNAc(b1-3)Gal(b1-4)GlcNAc(b1-3)Gal(b1-4)GlcNAc(b1-2)Man(a1-3)]Man(b1-4)GlcNAc(b1-4)[Fuc(a1-6)]GlcNAc
Summary of the method: as §1

[38] = biological target: Gal(b1-4)GlcNAc(b1-3)Gal(b1-4)GlcNAc(b1-3)Gal(b1-4)GlcNAc(b1-3)Gal(b1-4)GlcNAc(b1-3)Gal(b1-4)GlcNAc(b1-2)Man(a1-3)[Gal(b1-4)GlcNAc(b1-3)Gal(b1-4)GlcNAc(b1-3)Gal(b1-4)GlcNAc(b1-3)Gal(b1-4)GlcNAc(b1-3)Gal(b1-4)GlcNAc(b1-2)Man(a1-6)]Man(b1-4)GlcNAc(b1-4)GlcNAc
Summary of the method: as §1

[39] = biological target: Gal(b1-4)GlcNAc(b1-3)Gal(b1-4)GlcNAc(b1-3)Gal(b1-4)GlcNAc(b1-3)Gal(b1-4)GlcNAc(b1-3)Gal(b1-4)GlcNAc(b1-2)Man(a1-3)[Gal(b1-4)GlcNAc(b1-3)Gal(b1-4)GlcNAc(b1-3)Gal(b1-4)GlcNAc(b1-3)Gal(b1-4)GlcNAc(b1-3)Gal(b1-4)GlcNAc(b1-2)Man(a1-6)]Man(b1-4)GlcNAc(b1-4)[Fuc(a1-6)]GlcNAc
Summary of the method: as §1

[40] = biological target: Gal(b1-4)GlcNAc(b1-3)Gal(b1-4)GlcNAc(b1-3)Gal(b1-4)GlcNAc(b1-3)Gal(b1-4)GlcNAc(b1-3)Gal(b1-4)GlcNAc(b1-2)[Gal(b1-4)GlcNAc(b1-3)Gal(b1-4)GlcNAc(b1-3)Gal(b1-4)GlcNAc(b1-3)Gal(b1-4)GlcNAc(b1-3)Gal(b1-4)GlcNAc(b1-6)]Man(a1-6)[Gal(b1-4)GlcNAc(b1-3)Gal(b1-4)GlcNAc(b1-3)Gal(b1-4)GlcNAc(b1-3)Gal(b1-4)GlcNAc(b1-3)Gal(b1-4)GlcNAc(b1-2)Man(a1-3)]Man(b1-4)GlcNAc(b1-4)[Fuc(a1-6)]GlcNAc
Summary of the method: as §1

[41] = biological target: Gal(b1-4)GlcNAc(b1-6)Gal(b1-4)GlcNAc
Summary of the method: as §1

[42] = biological target: Gal(b1-4)GlcNAc(b1-6)GalNAc
Summary of the method: as §1

[43] = biological target: Gal3S4S(b1-4)GlcNAc
Summary of the method: as §1

[44] = biological target: Gal6S(b1-4)Glc
Summary of the method: as §1

[45] = biological target: Gal6S(b1-4)Glc6S
Summary of the method: as §1

[46] = biological target: Gal6S(b1-4)GlcNAc
Summary of the method: as §1

[47] = biological target: Gal6S(b1-4)GlcNAc6S
Summary of the method: as §1

[48] = biological target: GalNAc(a1-3)GalNAc(b1-3)Gal(a1-4)Gal(b1-4)Glc
Summary of the method: as §1

B1: EcCDA (Encephalitazoon cuniculi), Q8SU65 (protein)
chain: MLLCLLYFTSSWCSGSDVPDVCTNSGMIAINFVDGPVRGVTDRILNTLDELGVKATFSFTVNQKAVGNVGQLYRRAVEEGHNVALRVDPSMDEGYQCLSQDALENNVDREIDTIDGLSGTEIRYAAVPICNGQVNSEMYNILTERGVLPVGYTFCPYDYDDPVGEFESMIEGSDPKHHSFIILMHDGQEADTSRLENMVKIGKDKGYRFVNMDECLQGYKGAPGDPELSLRGKGVESIGKGFLPFFLMMLVRLL
- glycan array binding signal (z-score) [1]: 2.96
- glycan array binding signal (z-score) [2]: -0.055
- glycan array binding signal (z-score) [3]: 3.02
- glycan array binding signal (z-score) [4]: -0.337
- glycan array binding signal (z-score) [5]: -0.363
- glycan array binding signal (z-score) [6]: -0.234
- glycan array binding signal (z-score) [7]: -0.1
- glycan array binding signal (z-score) [8]: 0.115
- glycan array binding signal (z-score) [9]: 0.022
- glycan array binding signal (z-score) [10]: 5.58
- glycan array binding signal (z-score) [11]: 1.6
- glycan array binding signal (z-score) [12]: -0.289
- glycan array binding signal (z-score) [13]: -0.2
- glycan array binding signal (z-score) [14]: -0.34
- glycan array binding signal (z-score) [15]: -0.476
- glycan array binding signal (z-score) [16]: -0.318
- glycan array binding signal (z-score) [17]: -0.322
- glycan array binding signal (z-score) [18]: -0.284
- glycan array binding signal (z-score) [19]: 0.071
- glycan array binding signal (z-score) [20]: 4.58

B2: Epa23 (Candida glabrata) (protein)
chain: MGSSHHHHHHSSGLVPRGSHMIPNPFEGTINNFPSGCSPNHGLYNRGLTMELYNYSYIHPQSIQSYFNTSTLKKMEKGQCWDPSYLDVNYPRTGYKTHNRFAKVNGIDGILDFEFNPTRSCVPSKGQLPQNYNYPLQFTLSNFTMLLYGYFKPKVTAKHTFTIFADDLLFLNFGAGNAFDCCQQQDTIDDFGNYQAYALWGSDTQQNTLTVNLDANIYYPIRMFYNNRDFKGALNMYFTTDESNTKINDFSGYLFNIPDSSEGCPAHISYETECGNVSG
- glycan array binding signal (z-score) [21]: -0.229
- glycan array binding signal (z-score) [22]: -0.234
- glycan array binding signal (z-score) [23]: -0.161
- glycan array binding signal (z-score) [24]: -0.008
- glycan array binding signal (z-score) [3]: -0.007
- glycan array binding signal (z-score) [25]: -0.078
- glycan array binding signal (z-score) [26]: -0.177
- glycan array binding signal (z-score) [27]: -0.134
- glycan array binding signal (z-score) [28]: -0.232
- glycan array binding signal (z-score) [29]: -0.223
- glycan array binding signal (z-score) [30]: -0.182
- glycan array binding signal (z-score) [31]: 0.12
- glycan array binding signal (z-score) [32]: 0.139
- glycan array binding signal (z-score) [33]: 0.484
- glycan array binding signal (z-score) [34]: 2.44
- glycan array binding signal (z-score) [35]: 3.33
- glycan array binding signal (z-score) [36]: 2.62
- glycan array binding signal (z-score) [37]: 3.79
- glycan array binding signal (z-score) [38]: 3.01
- glycan array binding signal (z-score) [39]: 2.83
- glycan array binding signal (z-score) [40]: 4.71
- glycan array binding signal (z-score) [41]: 1.43
- glycan array binding signal (z-score) [42]: 0.008
- glycan array binding signal (z-score) [43]: -0.241
- glycan array binding signal (z-score) [44]: 6.7
- glycan array binding signal (z-score) [45]: 11.8
- glycan array binding signal (z-score) [46]: 5.69
- glycan array binding signal (z-score) [47]: 13.5
- glycan array binding signal (z-score) [48]: -0.137
- glycan array binding signal (z-score) [12]: -0.168
